Experimental findings from PubChem BioAssay (NCI) are described below.

The panel holds about 83,000 compounds, 20% with a hit somewhere; the sample as a whole holds those more often.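 Plates (96-well) were seeded with cells, treated with compound at one concentration, and incubated for 48 hours before percent growth was determined.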 A number with no mark means an inactive call. The source made the active and inactive calls. The calls were made as follows: active = growth percent below 10; inactive = the rest.

Some test systems named below: HCT-15 colon; HT29 colon; SNB-75 CNS; SNB-19 CNS; U251 CNS; PC-3 prostate; SK-MEL-5 melanoma; UACC-62 melanoma; LOX IMVI melanoma; SK-MEL-28 melanoma; EKVX NSCLC; SN12C renal; UO-31 renal; TK-10 renal; ACHN renal; CAKI-1 renal; A498 renal; CCRF-CEM leukemia; MOLT-4 leukemia.
Common to all, as to experiment: NCI-60 one-dose screen, 48 h (100 = growth as untreated, 0 = no growth, -100 = all killed)
Holding throughout (conditions): 10 µM unless noted

Take `CN1CCC(COc2cnc(-c3cccc(Cn4nc(-c5cccc(C#N)c5)ccc4=O)c3)nc2)CC1`: the growth in the assay with HCT-15 colon is 12.4%; in the assay with HT29 colon, -38.5% (active); in the assay with SNB-75 CNS it was 72.9%; in the assay on SNB-19 CNS it was 78.2%; with U251 CNS it was 16.4%; in the assay with PC-3 prostate, 67.8%. The growth was 43.2% with SK-MEL-5 melanoma; 95.1% with UACC-62 melanoma; 34.2% in the assay with LOX IMVI melanoma; -13.2% (active) with SK-MEL-28 melanoma; 58.6% in the assay on EKVX NSCLC; 82.2% in the assay on SN12C renal. In addition, the growth with UO-31 renal was 77.8%; in the assay with TK-10 renal it was 102%; in the assay with ACHN renal, 74.4%; with CAKI-1 renal, 79%; with A498 renal, 95.1%; in the assay with CCRF-CEM leukemia, 34.7%. Besides, the growth in the assay with MOLT-4 leukemia is 55.2%.

For `COc1cc(F)c(F)c(Nc2ccc(I)cc2F)c1NS(=O)(=O)C1(C[C@H](O)CO)CC1`, the growth in the assay on HCT-15 colon is 26.9%; in the assay with HT29 colon it was 5.42% (active); with SNB-75 CNS it was 41%; in the assay with SNB-19 CNS it was 43%; with U251 CNS, 35.6%; in the assay with PC-3 prostate it was 48.9%. Further, the growth with SK-MEL-5 melanoma is 19.1%; with UACC-62 melanoma it was -3.18% (active); in the assay on LOX IMVI melanoma, 11.9%; in the assay with SK-MEL-28 melanoma, 3.06% (active); with EKVX NSCLC, 29.2%; with SN12C renal it was 51%. Besides, the growth in the assay with UO-31 renal is 16.2%; with TK-10 renal it was 27.7%; with ACHN renal, 37.9%; in the assay with CAKI-1 renal, 30.5%; with A498 renal, -48% (active); in the assay with CCRF-CEM leukemia, 67%. Besides, the growth in the assay with MOLT-4 leukemia is 43.2%.

`COc1ccc(S(=O)(=O)N(C(C)=O)c2ccccc2/C=C/c2cc[n+]([O-])cc2)cc1`: the growth is 17.9% in the assay with HCT-15 colon; 1.49% (active) in the assay with HT29 colon; 4.75% (active) in the assay with SNB-75 CNS; 25.4% in the assay with SNB-19 CNS; 9.19% (active) in the assay with U251 CNS; 17.9% in the assay on PC-3 prostate. Further, the growth is 7.61% (active) in the assay with SK-MEL-5 melanoma; 37.1% in the assay on UACC-62 melanoma; 18% in the assay on LOX IMVI melanoma; 45.4% in the assay on SK-MEL-28 melanoma; 31.8% in the assay on EKVX NSCLC; 32.4% with SN12C renal. The growth was 50% with UO-31 renal; 49.2% in the assay on TK-10 renal; 42.5% in the assay on ACHN renal; 32.7% in the assay with CAKI-1 renal; 1.32% (active) in the assay with A498 renal; 16.4% in the assay on CCRF-CEM leukemia. For the same compound, in the assay on MOLT-4 leukemia, the growth is 22.5%.

In the case of `S=C(NCc1ccc2c(c1)OCO2)N1CCN(c2ncnc3c2oc2ccccc23)CC1`, the growth was 37.1% in the assay on HCT-15 colon; 28.9% in the assay with HT29 colon; 37.6% in the assay on SNB-75 CNS; 49.1% in the assay on SNB-19 CNS; 41.3% in the assay with U251 CNS; 27.3% in the assay on PC-3 prostate. For the same compound, the growth was -46% (active) in the assay with SK-MEL-5 melanoma; 31% in the assay on UACC-62 melanoma; 44.6% with LOX IMVI melanoma; 52.9% in the assay on SK-MEL-28 melanoma; 38.8% in the assay with EKVX NSCLC; 50.8% in the assay with SN12C renal. The growth with UO-31 renal was 11.9%; in the assay with TK-10 renal, -3% (active); in the assay with ACHN renal, 19.6%; in the assay with CAKI-1 renal it was 28%; with A498 renal, 19.8%; in the assay with CCRF-CEM leukemia it was 22.5%. Further, the growth in the assay with MOLT-4 leukemia is 5.79% (active).

With `CC(=O)c1c(C)c2cnc(Nc3ccc(N4CCNCC4)cn3)nc2n(C2CCCC2)c1=O`, the growth is 22.4% with HCT-15 colon; -22.8% (active) in the assay on HT29 colon; 54.9% in the assay with SNB-75 CNS; 50.5% with SNB-19 CNS; 37.8% with U251 CNS; 32.9% with PC-3 prostate. For the same compound, the growth in the assay on SK-MEL-5 melanoma was 41.1%; in the assay with UACC-62 melanoma, 49.9%; in the assay on LOX IMVI melanoma, 17.6%; in the assay with SK-MEL-28 melanoma, 56.4%; in the assay with EKVX NSCLC, 58.8%; with SN12C renal, 37.1%. In addition, the growth in the assay with UO-31 renal is 20.2%; with TK-10 renal, 32.4%; in the assay with ACHN renal it was 17.1%; in the assay on CAKI-1 renal, 26.3%; in the assay with A498 renal, 31.7%; in the assay with CCRF-CEM leukemia, 12.2%. The growth in the assay on MOLT-4 leukemia was 11%.

For the compound `CC[C@H](CO)Nc1nc(NCc2ccccc2)c2ncn(C(C)C)c2n1`, the growth is 53.4% in the assay on HCT-15 colon; 54% in the assay on HT29 colon; 57.4% with SNB-75 CNS; 67.9% with SNB-19 CNS; 62.5% with U251 CNS; 70.8% with PC-3 prostate. For the same compound, the growth is 66.5% with SK-MEL-5 melanoma; 46.8% in the assay on UACC-62 melanoma; 51.1% with LOX IMVI melanoma; 55.5% with SK-MEL-28 melanoma; 72.3% in the assay on EKVX NSCLC; 73.4% in the assay with SN12C renal. Further, the growth with UO-31 renal was 55.4%; in the assay on TK-10 renal it was 92.4%; in the assay on ACHN renal, 46.8%; with CAKI-1 renal it was 48%; with A498 renal, 71.3%; in the assay on CCRF-CEM leukemia, 65.9%. Further, the growth in the assay with MOLT-4 leukemia was 49.6%.

Consider `Cc1cc(Nc2ncnc3ccc(NC4=NC(C)(C)CO4)cc23)ccc1Oc1ccn2ncnc2c1`, for which the growth in the assay with HCT-15 colon is 47.9%; in the assay on HT29 colon it was 5.46% (active); in the assay on SNB-75 CNS, 39%; with SNB-19 CNS it was 44.3%; in the assay on U251 CNS it was 36.2%; with PC-3 prostate it was 41.3%. Also, the growth in the assay on SK-MEL-5 melanoma is 19.2%; in the assay on UACC-62 melanoma, 14.3%; in the assay with LOX IMVI melanoma, 11.2%; in the assay with SK-MEL-28 melanoma, 12.9%; with EKVX NSCLC it was 41.6%; in the assay with SN12C renal it was 33.1%. In addition, the growth in the assay with UO-31 renal was 14.9%; in the assay with TK-10 renal, 1.72% (active); with ACHN renal, 21.1%; in the assay on CAKI-1 renal, 13.8%; in the assay with A498 renal, -16% (active); in the assay with CCRF-CEM leukemia, 11.7%. Further, in the assay with MOLT-4 leukemia, the growth is 16.7%.
